Shown are actives, neighbours in structure and some others; about 3.5% of the full set was active somewhere.
FBW7 activator – human FBW7 E3 ligase activation, primary screen. hit rate 0.13% among 650,000. normalized activity (activation), % at 26.1 µM. Q969H0. AlphaScreen FBW7–phospho-cyclin E peptide binding, activator screen; in the data active = normalized activity above about 1.9%;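 note: purified mutant Fbw7 with reduced substrate affinity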
MITF inh – inhibitors of human MITF; O75030; AlphaScreen MITF homodimerization, bead proximity signal; inhibition, % at 2.6 µM; hit rate 0.91% among 650,000; in the data active = inhibition above about 50%;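 note: 0% = vehicle wells with protein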
TEAD-YAP inh – TEAD-YAP interaction inhibition; inhibition, % at 9.12 µM; AID 1259422; HEK-TIYL cells, TEAD-Gal4/YAP UAS-luciferase luminescence; hit rate 1.4% among 640,000; in the data active = inhibition above about 32%;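 note: 0% = median of test compound wells and 100% = reference inhibitor wells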
GPR151 ag – activators of human GPR151. AID 1508602. Q8TDV0. activation, % at 11.2 µM. PathHunter beta-arrestin GPR151 cells, luminescence. hit rate 1% among 650,000; in the data active = activation above about 4.9%;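 note: 0% = median of compound wells and 100% = cells with positive control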
GPR151 confirm – human GPR151 activation, confirmation screen | GPR151 PathHunter beta-arrestin cells, luminescence, 90 min; % of EA-reagent control over plate median | activation, % at 11.2 µM | 6,700 tested, under 10 active | shares compounds with GPR151 ag;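 active = mean percent activation across replicates above the confirmation screen cutoff of 4.91%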
GPR119 counter – counter-screen for GPR151 activators: effect on human GPR119; shares compounds with GPR151 ag; GPR119 PathHunter beta-arrestin cells, luminescence, 90 min; 0 = compound-well median, 100 = enzyme-acceptor control; activation, % at 11.2 µM; hit rate 0.3% among 6,700; AID 1508611;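 active = mean percent activation in the counterscreen above 29.09%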;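 note: counterscreen on off-target GPR119 to flag nonselective hits from the GPR151 activator screen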
Target sequence (Q8TDV5 whole entry, looked up): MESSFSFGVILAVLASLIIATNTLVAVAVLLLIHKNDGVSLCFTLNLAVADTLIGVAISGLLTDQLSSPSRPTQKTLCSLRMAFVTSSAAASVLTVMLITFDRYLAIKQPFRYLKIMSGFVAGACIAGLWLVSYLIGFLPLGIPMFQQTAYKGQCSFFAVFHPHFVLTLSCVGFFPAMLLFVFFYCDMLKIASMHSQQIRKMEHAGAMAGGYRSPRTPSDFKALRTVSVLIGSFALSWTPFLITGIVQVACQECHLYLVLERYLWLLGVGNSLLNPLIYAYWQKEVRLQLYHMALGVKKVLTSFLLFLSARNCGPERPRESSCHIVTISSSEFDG
* marks the source's active call; other numbers are inactive results; x = no result shown.

SMILES	FBW7 activator	MITF inh	TEAD-YAP inh	GPR151 ag	GPR151 confirm	GPR119 counter
CC(CCn1cccn1)NC(=O)Cn1nnnc1CN1CCCCCC1 (stereo not given)	0	0	1	0	x	x
COc1ccc(S(=O)(=O)Nc2ccc(Cl)cc2)cc1I	0	2	9	19*	0	6
COc1ccc(-c2nc3c[n+](CC(N)=O)ccn3c2Nc2ccccc2C)cc1	0	13	-7	6.7*	0	3
CN(C)CC(C)(O)c1ccc2c(c1)CN(Cc1ccc3c(c1)OCCO3)CCO2 (stereo not given)	0	-3	-1	4.9*	1	18
Cc1cccc(OCc2nc3cc(Cl)ccc3c(=O)o2)c1	0	9	-14	0	x	x
O=C1N(C2Cc3ccccc3C2)C[C@@H]2C[C@@H](c3ccc4nsnc4c3)N3CCC[C@@]123	1	-5	-27	9.4*	1	-3
CCOC(=O)c1c(C)oc2nc(CCl)[nH]c(=O)c12	0	-4	4	12*	-1	-9
COCc1oc2c(cc(NS(=O)(=O)c3c(C)cc(C)cc3C)c3ccccc32)c1C(=O)OC	0	22	-26	1	x	x
COC(=O)c1ccc(OCC2c3cc(OC)c(OC)cc3CCN2C(=O)c2cccc(OC)c2OC)cc1 (stereo not given)	0	0	-13	5.3*	1	1
CCN1CCCC1CNCc1ccccc1Cl (stereo not given)	0	2	5	-1	x	x
Cc1nc(SCC(=O)NC(N)=O)c2c(-c3cccs3)csc2n1	1	8	-4	-1	x	x
Fc1ccc(N/N=C/c2ccc3c(c2)OCCO3)c(F)c1	0	-1	-28	1	x	x
COCCN1C(=O)C(O)=C(C(=O)c2cc3ccccc3o2)C1c1cccc([N+](=O)[O-])c1 (stereo not given)	0	10	8	5.7*	-1	-11
Cc1ccc(N2C(=O)c3ccc(C(=O)N4CCCCC4C)cc3C2=O)cc1 (stereo not given)	0	15	3	5.0*	0	11
Cc1ccc2cc(CN(CC3CCCO3)C(=O)C3CCC3)c3nnnn3c2c1 (stereo not given)	0	4	12	8.4*	4	8
O=C1c2cccc3cccc(c23)C(=O)N1CCS(=O)(=O)OCC(F)(F)F	0	12	2	0	x	x
C=CCn1c(=O)c2c(C)c(C)sc2n2c(Nc3ccccc3)nnc12	0	28	3	5.9*	0	-10
COc1ccc(Cn2c(O)c(/C=N/NC(=O)c3ccncc3)c3ccccc3c2=O)cc1	0	23	-2	-2	x	x
CN1CCN(C(=O)c2cn(-c3ccc(Cl)cc3)c(=O)c3ccccc23)CC1	0	-5	7	1	x	x
CCCN(CCC)S(=O)(=O)c1ccc(NC(=O)CCc2ccccc2)cc1	0	-3	11	7.6*	0	-7
CCOc1ccccc1OCCN1CCOCC1	0	3	1	0	x	x
CC(C)Oc1ccc(NC(=O)/C=C/c2ccc(F)cc2)cc1	0	15	-28	6.7*	1	-2
CCC(=O)Nc1sc2c(c1C(=O)Nc1ccc(OC)cc1)CCC(C(C)(C)C)C2 (stereo not given)	0	1	-1	8.8*	-2	-11
NS(=O)(=O)c1ccc(CCNC(=O)CSc2nc(NCC3CCCO3)c3ccccc3n2)cc1 (stereo not given)	0	-4	8	0	x	x
COc1cc(/C=N\NC(=O)c2cc(C)[nH]n2)ccc1OC(C)=O	0	24	4	2	x	x
SMILES	FBW7 activator	MITF inh	TEAD-YAP inh	GPR151 ag	GPR151 confirm	GPR119 counter
COc1cc2nc(NCc3ccc4c(c3)OCO4)nc(Nc3ccc4c(c3)OCO4)c2cc1OC	0	5	-2	2	x	x
FC(F)(F)c1ccc(Cl)c(NC2=NCCCCC2)c1	0	11	3	6.1*	-1	-8
CC(C)n1cnc2c(NC3CCN(Cc4ccccc4)CC3)nc(Nc3ccccn3)nc21	0	13	30	0	x	x
COc1ccc(S(=O)(=O)NCCCCCC(=O)O)cc1C(=O)O	0	10	0	8.8*	1	-3
Cc1ccc(-n2c(SCC(=O)NC3CCCC3)nc3c(sc(=S)n3-c3cc(C)ccc3F)c2=O)cc1	0	3	6	0	x	x
Cc1nc(-n2cccc2)sc1C(=O)N1CCN(Cc2csc(-c3ccccc3)n2)CC1	0	11	30	-2	x	x
CCOc1ccc(/C=C2\SC(=S)N(C(CC)C(=O)O)C2=O)cc1 (stereo not given)	0	-10	-6	6.0*	0	6

High-throughput results (PubChem BioAssay)
